This note sets out measurements from ChEMBL document CHEMBL1961873, “Compounds: GSK PKIS; Assays: Nanosyn kinase panel” (2012).

Experiment [1] deals with Protein kinase C gamma type (Homo sapiens) (UniProt P05129). Conditions: at 1 µM.
Experiment [2] deals with T1, Protein kinase C iota type (Homo sapiens) (UniProt P41743).
T1 sequence (whole entry): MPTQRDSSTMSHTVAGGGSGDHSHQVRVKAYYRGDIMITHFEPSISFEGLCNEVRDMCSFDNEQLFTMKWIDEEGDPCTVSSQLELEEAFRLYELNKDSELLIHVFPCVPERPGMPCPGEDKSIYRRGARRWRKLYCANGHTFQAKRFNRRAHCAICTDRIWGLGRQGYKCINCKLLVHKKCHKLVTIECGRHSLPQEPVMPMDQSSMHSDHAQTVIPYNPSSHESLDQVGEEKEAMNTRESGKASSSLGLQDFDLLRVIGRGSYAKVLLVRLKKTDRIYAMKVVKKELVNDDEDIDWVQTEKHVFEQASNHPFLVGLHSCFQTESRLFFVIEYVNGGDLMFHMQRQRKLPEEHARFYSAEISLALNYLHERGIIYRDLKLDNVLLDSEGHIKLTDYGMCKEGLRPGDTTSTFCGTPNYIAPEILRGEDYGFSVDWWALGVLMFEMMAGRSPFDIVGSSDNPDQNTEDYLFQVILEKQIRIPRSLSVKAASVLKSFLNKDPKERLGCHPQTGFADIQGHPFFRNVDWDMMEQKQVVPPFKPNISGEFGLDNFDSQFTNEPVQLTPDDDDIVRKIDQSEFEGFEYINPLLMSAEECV
Conditions: at 0.1 µM.

The target of experiment [3] is T1, Protein kinase C iota type (Homo sapiens). Conditions: at 1 µM.
For experiment [4], the target named is Protein kinase C theta type (Homo sapiens) (UniProt Q04759). Particulars: at 0.1 µM.
Experiment [5] has the same target. Conditions: at 1 µM.
In experiment [6] the target is Protein kinase C beta type (Homo sapiens) (UniProt P05771). Particulars: at 0.1 µM.
Experiment [7] shares this target. Particulars: at 1 µM.
For experiment [8], the target named is T2, Serine/threonine-protein kinase D1 (Homo sapiens) (UniProt Q15139).
T2 sequence (whole entry): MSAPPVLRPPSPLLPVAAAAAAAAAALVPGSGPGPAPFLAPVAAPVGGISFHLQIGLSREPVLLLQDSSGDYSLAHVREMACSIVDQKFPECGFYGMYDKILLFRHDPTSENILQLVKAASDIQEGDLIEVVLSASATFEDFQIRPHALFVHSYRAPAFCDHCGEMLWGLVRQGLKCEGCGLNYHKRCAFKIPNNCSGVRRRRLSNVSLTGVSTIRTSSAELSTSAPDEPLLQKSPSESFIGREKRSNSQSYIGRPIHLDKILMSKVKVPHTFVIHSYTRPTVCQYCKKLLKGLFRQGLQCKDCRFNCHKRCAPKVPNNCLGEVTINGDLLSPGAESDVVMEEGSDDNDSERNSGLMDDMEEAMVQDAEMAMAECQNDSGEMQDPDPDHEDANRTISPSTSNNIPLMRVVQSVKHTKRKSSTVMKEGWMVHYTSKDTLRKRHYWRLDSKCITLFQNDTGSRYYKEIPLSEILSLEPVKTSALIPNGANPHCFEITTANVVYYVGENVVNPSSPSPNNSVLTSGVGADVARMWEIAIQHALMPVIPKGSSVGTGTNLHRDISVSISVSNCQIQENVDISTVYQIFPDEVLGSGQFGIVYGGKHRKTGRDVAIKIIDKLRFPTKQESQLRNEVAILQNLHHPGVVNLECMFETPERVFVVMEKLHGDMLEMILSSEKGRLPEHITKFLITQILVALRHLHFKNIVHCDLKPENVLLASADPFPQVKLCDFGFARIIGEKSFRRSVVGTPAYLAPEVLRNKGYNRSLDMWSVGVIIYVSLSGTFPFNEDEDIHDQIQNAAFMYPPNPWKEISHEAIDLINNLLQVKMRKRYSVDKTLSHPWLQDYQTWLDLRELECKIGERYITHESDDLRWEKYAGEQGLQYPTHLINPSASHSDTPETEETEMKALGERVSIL
Particulars: at 0.1 µM.

The target in experiment [9] is T2, Serine/threonine-protein kinase D1 (Homo sapiens). Particulars: at 1 µM.
In experiment [10] the target is T3, Serine/threonine-protein kinase D2 (Homo sapiens) (UniProt Q9BZL6).
T3 sequence (whole entry): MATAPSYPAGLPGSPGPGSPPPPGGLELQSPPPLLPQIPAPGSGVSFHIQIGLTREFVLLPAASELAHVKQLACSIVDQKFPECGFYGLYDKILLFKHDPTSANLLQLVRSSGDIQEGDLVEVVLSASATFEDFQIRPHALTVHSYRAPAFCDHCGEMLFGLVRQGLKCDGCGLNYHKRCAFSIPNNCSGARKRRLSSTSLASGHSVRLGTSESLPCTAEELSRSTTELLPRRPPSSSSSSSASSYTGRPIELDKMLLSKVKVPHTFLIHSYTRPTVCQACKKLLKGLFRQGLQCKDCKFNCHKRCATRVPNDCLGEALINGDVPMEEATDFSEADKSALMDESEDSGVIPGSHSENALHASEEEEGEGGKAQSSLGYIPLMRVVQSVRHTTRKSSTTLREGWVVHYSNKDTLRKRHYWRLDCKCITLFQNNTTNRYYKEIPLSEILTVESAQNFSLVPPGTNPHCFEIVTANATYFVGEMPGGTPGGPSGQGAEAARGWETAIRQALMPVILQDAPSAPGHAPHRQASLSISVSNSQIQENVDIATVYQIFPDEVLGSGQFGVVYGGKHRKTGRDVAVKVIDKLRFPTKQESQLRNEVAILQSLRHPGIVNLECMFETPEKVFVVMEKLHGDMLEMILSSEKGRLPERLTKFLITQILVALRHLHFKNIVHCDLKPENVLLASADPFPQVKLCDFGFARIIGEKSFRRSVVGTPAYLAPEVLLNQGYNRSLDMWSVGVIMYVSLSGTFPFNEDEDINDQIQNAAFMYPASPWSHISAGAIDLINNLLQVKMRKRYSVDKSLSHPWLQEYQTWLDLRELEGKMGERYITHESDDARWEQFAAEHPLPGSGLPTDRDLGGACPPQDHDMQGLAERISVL
Particulars: at 0.1 µM.

Experiment [11] has as its target T3, Serine/threonine-protein kinase D2 (Homo sapiens). Conditions: at 1 µM.
The target in experiment [12] is T4, Serine/threonine-protein kinase D3 (Homo sapiens) (UniProt O94806).
T4 sequence (whole entry): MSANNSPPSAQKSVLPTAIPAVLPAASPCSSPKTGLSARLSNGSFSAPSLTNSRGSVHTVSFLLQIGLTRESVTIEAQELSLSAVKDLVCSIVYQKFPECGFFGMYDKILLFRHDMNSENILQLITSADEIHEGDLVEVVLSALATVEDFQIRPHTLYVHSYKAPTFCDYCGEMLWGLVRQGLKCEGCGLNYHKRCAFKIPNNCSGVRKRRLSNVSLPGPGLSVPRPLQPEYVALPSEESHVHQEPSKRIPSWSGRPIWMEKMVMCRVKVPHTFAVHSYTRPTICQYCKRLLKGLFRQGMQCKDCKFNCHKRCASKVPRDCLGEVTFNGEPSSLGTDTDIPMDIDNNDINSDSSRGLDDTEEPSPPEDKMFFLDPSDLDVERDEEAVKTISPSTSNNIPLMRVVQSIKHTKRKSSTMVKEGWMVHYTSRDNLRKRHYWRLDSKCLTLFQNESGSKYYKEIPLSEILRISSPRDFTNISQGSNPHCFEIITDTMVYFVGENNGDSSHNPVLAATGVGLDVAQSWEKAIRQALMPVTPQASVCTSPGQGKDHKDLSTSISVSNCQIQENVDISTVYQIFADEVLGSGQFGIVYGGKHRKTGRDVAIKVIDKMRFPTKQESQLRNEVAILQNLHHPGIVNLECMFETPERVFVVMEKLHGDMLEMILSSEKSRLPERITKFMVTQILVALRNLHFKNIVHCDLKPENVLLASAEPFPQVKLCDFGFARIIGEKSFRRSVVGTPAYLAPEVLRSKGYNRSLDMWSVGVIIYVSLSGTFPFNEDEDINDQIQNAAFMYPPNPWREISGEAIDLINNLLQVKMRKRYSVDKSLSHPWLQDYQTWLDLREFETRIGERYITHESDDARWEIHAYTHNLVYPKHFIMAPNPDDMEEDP
Particulars: at 0.1 µM.

Experiment [13] concerns the target T4, Serine/threonine-protein kinase D3 (Homo sapiens). Particulars: at 1 µM.
The target of experiment [14] is T5, cGMP-dependent protein kinase 1 (Homo sapiens) (UniProt Q13976).
T5 sequence (whole entry): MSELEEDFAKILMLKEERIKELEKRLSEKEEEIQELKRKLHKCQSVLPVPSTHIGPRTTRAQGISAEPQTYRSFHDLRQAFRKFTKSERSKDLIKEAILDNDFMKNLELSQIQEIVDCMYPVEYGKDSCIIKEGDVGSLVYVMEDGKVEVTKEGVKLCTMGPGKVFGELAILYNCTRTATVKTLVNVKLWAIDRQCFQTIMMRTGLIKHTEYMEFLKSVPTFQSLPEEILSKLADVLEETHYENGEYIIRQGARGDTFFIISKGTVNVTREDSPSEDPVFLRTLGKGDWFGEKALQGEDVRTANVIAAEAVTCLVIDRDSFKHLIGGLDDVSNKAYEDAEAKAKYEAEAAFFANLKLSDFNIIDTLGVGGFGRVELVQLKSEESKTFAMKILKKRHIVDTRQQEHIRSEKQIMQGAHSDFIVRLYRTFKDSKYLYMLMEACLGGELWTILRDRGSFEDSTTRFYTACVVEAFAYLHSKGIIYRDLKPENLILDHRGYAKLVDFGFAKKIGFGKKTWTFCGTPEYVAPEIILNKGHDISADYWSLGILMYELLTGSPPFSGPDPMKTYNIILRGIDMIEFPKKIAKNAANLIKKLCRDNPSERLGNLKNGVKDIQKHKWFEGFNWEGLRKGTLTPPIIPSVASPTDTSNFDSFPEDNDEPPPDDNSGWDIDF
Particulars: at 0.1 µM.

Experiment [15] has as its target T5, cGMP-dependent protein kinase 1 (Homo sapiens). Particulars: at 1 µM.
Experiment [16] deals with T6, cGMP-dependent protein kinase 2 (Homo sapiens) (UniProt Q13237).
T6 sequence (whole entry): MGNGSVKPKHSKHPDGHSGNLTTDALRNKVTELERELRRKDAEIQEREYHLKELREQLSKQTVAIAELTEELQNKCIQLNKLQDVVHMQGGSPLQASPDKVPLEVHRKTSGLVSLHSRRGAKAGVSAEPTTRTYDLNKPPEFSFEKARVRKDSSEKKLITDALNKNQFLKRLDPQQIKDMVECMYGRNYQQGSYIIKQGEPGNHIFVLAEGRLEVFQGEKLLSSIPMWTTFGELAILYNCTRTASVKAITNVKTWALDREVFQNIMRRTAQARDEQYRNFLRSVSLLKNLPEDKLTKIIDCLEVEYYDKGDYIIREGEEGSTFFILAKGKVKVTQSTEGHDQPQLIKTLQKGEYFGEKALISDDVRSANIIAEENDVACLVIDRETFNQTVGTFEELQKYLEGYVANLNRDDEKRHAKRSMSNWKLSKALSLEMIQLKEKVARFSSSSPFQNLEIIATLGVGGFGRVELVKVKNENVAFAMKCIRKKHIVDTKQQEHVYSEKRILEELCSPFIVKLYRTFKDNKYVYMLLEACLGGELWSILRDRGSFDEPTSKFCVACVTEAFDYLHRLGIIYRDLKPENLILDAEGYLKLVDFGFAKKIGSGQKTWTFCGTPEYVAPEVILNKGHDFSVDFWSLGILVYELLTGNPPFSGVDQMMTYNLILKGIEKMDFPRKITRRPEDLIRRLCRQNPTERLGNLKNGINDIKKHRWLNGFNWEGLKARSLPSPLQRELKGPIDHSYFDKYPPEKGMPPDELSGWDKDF
Particulars: at 0.1 µM.

The target in experiment [17] is T6, cGMP-dependent protein kinase 2 (Homo sapiens). Conditions: at 1 µM.
For experiment [18], the target named is T7, cAMP-dependent protein kinase catalytic subunit PRKX (Homo sapiens) (UniProt P51817).
T7 sequence (whole entry): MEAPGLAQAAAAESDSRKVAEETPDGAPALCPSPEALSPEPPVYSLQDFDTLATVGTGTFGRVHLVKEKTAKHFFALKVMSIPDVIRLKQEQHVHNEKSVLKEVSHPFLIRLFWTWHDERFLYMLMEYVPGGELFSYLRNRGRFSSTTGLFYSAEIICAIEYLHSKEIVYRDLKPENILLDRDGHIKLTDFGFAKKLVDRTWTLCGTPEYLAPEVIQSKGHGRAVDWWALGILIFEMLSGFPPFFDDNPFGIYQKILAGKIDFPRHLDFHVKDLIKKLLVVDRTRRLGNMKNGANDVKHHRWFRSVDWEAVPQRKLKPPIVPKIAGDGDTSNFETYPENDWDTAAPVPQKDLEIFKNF
Conditions: at 0.1 µM.

The target of experiment [19] is T7, cAMP-dependent protein kinase catalytic subunit PRKX (Homo sapiens). Particulars: at 1 µM.
For experiment [20], the target named is Rho-associated protein kinase 1 (Homo sapiens) (UniProt Q13464). Conditions: at 0.1 µM.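 Also: values are mean percent inhibition of ROCK1.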
Chain of Rho-associated protein kinase 1 (Homo sapiens) (Q13464 2-1354 limits assumed): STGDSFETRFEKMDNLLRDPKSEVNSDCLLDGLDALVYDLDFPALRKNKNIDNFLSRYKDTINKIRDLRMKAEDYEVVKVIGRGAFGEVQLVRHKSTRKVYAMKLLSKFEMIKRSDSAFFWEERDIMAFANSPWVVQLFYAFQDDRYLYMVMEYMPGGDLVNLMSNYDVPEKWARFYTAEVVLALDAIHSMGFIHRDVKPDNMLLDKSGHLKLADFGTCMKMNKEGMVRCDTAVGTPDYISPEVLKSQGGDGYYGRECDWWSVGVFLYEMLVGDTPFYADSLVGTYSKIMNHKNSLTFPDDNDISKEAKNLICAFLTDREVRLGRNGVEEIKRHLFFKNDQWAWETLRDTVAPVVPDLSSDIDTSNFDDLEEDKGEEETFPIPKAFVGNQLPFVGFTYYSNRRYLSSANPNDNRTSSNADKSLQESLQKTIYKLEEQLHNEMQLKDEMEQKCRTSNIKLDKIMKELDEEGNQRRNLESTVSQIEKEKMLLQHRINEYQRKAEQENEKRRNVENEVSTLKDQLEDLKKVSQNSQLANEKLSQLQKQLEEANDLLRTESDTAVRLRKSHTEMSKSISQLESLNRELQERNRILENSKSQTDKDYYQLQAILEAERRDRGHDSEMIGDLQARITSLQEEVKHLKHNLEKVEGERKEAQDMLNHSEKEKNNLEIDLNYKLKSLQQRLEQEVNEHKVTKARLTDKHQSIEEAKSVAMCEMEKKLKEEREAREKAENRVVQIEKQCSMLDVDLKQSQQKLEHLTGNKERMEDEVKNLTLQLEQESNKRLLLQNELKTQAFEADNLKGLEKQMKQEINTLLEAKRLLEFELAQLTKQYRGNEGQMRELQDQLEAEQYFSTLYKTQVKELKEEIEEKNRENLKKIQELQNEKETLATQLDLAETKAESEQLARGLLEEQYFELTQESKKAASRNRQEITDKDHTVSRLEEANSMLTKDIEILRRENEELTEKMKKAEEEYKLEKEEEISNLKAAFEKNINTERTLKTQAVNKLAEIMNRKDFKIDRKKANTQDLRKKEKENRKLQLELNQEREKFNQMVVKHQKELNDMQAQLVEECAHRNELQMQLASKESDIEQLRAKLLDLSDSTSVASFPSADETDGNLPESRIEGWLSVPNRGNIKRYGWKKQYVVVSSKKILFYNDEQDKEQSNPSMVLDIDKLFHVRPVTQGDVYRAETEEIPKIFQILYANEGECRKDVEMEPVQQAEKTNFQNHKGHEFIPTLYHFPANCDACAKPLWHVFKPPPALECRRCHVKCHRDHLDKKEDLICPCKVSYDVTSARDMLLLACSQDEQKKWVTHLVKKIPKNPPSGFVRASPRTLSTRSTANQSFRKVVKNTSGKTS

Chain of Protein kinase C beta type (Homo sapiens) (P05771 2-671 limits assumed): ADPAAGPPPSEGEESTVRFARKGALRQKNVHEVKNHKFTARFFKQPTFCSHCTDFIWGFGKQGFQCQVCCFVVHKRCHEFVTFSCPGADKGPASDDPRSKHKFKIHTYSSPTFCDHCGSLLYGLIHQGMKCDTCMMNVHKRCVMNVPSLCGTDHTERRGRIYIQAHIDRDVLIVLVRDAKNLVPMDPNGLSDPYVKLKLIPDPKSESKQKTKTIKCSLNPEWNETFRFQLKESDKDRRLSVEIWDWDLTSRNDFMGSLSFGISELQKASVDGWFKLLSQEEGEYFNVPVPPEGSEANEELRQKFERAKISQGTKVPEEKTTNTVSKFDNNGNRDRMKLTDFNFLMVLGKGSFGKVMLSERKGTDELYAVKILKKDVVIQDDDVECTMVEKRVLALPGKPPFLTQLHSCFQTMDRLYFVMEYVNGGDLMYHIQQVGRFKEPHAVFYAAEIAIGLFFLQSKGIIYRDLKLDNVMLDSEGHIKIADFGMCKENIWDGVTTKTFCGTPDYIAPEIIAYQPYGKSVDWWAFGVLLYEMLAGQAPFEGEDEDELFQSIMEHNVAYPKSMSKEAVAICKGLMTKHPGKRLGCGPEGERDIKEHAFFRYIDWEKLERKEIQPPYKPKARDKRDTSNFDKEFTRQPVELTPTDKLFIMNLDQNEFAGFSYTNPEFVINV
Chain of Protein kinase C theta type (Homo sapiens) (Q04759 whole entry, looked up): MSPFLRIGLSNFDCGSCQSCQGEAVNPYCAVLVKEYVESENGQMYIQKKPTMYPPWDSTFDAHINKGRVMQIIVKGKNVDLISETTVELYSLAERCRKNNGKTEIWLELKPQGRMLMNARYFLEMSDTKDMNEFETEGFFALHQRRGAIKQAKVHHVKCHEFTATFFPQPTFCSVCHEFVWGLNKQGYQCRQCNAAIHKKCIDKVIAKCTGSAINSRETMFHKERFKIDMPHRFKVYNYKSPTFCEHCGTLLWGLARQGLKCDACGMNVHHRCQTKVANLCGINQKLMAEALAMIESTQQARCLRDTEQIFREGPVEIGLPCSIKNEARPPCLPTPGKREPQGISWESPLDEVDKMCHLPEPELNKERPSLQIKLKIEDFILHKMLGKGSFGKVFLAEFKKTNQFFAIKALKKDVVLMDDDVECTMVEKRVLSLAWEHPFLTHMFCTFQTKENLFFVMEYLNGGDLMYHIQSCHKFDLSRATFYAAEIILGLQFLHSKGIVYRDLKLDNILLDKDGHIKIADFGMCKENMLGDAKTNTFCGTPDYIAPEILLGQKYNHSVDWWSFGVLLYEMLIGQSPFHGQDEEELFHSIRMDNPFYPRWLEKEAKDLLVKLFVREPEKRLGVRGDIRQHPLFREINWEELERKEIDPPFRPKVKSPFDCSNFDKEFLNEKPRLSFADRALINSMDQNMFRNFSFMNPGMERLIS

In the case of `C[C@@H](Oc1cc(-n2cnc3ccc(OC4CCN(C)CC4)cc32)sc1C(N)=O)c1ccccc1Cl`, the inhibition turned out to be 4.97% in experiment [1]; 1.12% in experiment [2]; 2.89% in [3]; 3.08% in experiment [4]; 9.67% in [5]; 1.56% in experiment [6]. Moreover, the inhibition in experiment [7] came out at 8.48%; in experiment [8], 0.52%; in experiment [9] it was 3.79%; in experiment [10] it was 0.7%; in experiment [11], 1.06%; in experiment [12] it was 0.8%. Also, the inhibition in [13] was found to be 3.55%; in experiment [14] it was 3.98%; in [15] it was 4.08%; in experiment [16], 1.43%; in experiment [17] it was 4.43%; in experiment [18], 2.2%. The inhibition in experiment [19] is -1.84%; in [20], 1.76%.
